In PubChem BioAssay (Tox21) one finds Potency and outcome data, which are given here for 13 compounds.

A short description of assay [1]: qHTS assay for small molecule agonists of the p53 signaling pathway (AID 651631; calls by dose curve; also: nearly all actives have a fitted effect of over 15% in size). An outline of the steps:
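Beta-lactamase reporter activity under p53 response elements was quantified in HCT-116 cells by FRET fluorescence, following 16 h incubation with test compounds at 37 °C and 2 h substrate development at room temperature.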
Background: Quantitative high-throughput screening tests each substance at several concentrations.

Assay [2] can be described thus: qHTS assay for small molecules that induce genotoxicity in human embryonic kidney cells expressing luciferase-tagged ATAD5 (AID 651632). Also: nearly all actives have a fitted effect of over 15% in size. Summed up: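 Quantitative HTS in HEK293T expressing luciferase-tagged ATAD5, whose levels rise upon DNA damage. Exposure ran 16 hr at 37C and 5% CO2, with luminescence read 30 min after Amplite addition at room temperature.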
The nature of assay [3]: qHTS assay for small molecule agonists of the p53 signaling pathway - cell viability (AID 651633; calls by dose curve;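 also: p53RE-bla HCT reporter cells with a stable beta-lactamase p53 reporter; series mostly up to about 83 µM; nearly all actives have a fitted effect of over 30% in size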). An outline of the steps: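 Viability counter-read: CellTiter-Glo luminescence (30 min, room temperature) in the same p53RE-bla plates. These plates had been exposed to compounds for 16 h at 37 C.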
A short description of assay [4]: qHTS assay for small molecules that induce genotoxicity in human embryonic kidney cells expressing luciferase-tagged ATAD5 - cell viability (AID 651634; calls by dose curve; also: nearly all actives have a fitted effect of over 25% in size). Summed up: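 After 15.5 hr incubation with compound at 37C, 5% CO2, HEK293T ATAD5-luciferase cells received CellTiter-Fluor reagent; fluorescence intensity was quantified following 30 min at 37C.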
Assay [5] can be described thus: qHTS assay for small molecule disruptors of the mitochondrial membrane potential - cell viability (AID 720634; calls by dose curve;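 also: human HepG2 liver cancer cells; series mostly up to about 83 µM; nearly all actives have a fitted effect of over 20% in size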). An outline of the steps: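 ATP-based luminescent viability readout (CellTiter-Glo, 30 min, room temperature) in HepG2 cells multiplexed with the m-MPI membrane potential dye; compound exposure lasted 1 hr at 37 C.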
A short description of assay [6]: qHTS assay for small molecule disruptors of the mitochondrial membrane potential (AID 720635). Also: potency is read from the fitted curve at half-maximal effect. An outline of the steps:
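Mitochondrial membrane potential tracked with Mito-MPS dye, red aggregates (ex 540/em 590 nm) against green monomers (ex 490/em 535 nm). Compound treatment 1 hr at 37C, dye 30 min in HepG2.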

The nature of assay [7]: qHTS assay to test for compound auto fluorescence at 535 nm (green) in HepG2 cells (AID 720675).
Assay [8] is described as follows: qHTS assay to test for compound auto fluorescence at 460 nm (blue) in HEK293 cells (AID 720678). Summed up: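 HEK293, 2,000 cells/well, 10% dialyzed FBS; attach 4-5 hr 37C; pin compound or DMSO; o/n 37C/5% CO2; fluorescence 405/460 nm; triamterene-equivalent units.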
Assay [9] is described as follows: qHTS assay to test for compound auto fluorescence at 590 nm (red) in HEK293 cells (AID 720679). An outline of the steps:
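Intensity at 540nm excitation and 590nm emission is reported as Rose Bengal sodium-equivalent autofluorescence. Measurements followed overnight exposure (37C, 5% CO2) of HEK293 cells, 2,000 per well, to 23 nL compound.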

Assay [10] in a line: qHTS assay to test for compound auto fluorescence at 460 nm (blue) in HEK293 cell free culture (AID 720681). An outline of the steps: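 Blue fluorescence (Ex 405/Em 460 nm, triamterene-equivalent) was read immediately after pin transfer of compound or DMSO into medium (DMEM, 10% FBS) without cells.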
The nature of assay [11]: qHTS assay to test for compound auto fluorescence at 535 nm (green) in HEK293 cell free culture (AID 720682). Summed up: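 Each library compound, or DMSO control, is added by pintool to medium alone, comprising DMEM and 10% FBS. Emission at 535 nm following 485 nm excitation is quantified against fluorescein.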
A short description of assay [12]: qHTS assay to test for compound auto fluorescence at 590 nm (red) in HEK293 cell free culture (AID 720683). Summed up: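 Red-channel autofluorescence of compounds in culture medium (DMEM, 10% FBS), no cells, measured at 540/590 nm. Rose Bengal sodium is the reference fluorophore for equivalence.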
Assay [13] is described as follows: qHTS assay to test for compound auto fluorescence at 590 nm (red) in HepG2 cell free culture (AID 720684). Summed up: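 No cells present: MEM + 10% FBS only. Compound pinned in, red label read (540/590 nm). Activity = fluorescence equivalent to Rose Bengal sodium.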
A short description of assay [14]: qHTS assay to test for compound auto fluorescence at 460 nm (blue) in HepG2 cell free culture (AID 720685). Summed up:
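Cell-free plates of MEM plus 10% FBS received 23 nL compound or DMSO vehicle; blue-channel (405/460 nm) intensity scored against triamterene as reference fluorophore.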

Assay [15] in a line: qHTS assay to test for compound auto fluorescence at 535 nm (green) in HepG2 cell free culture (AID 720686).
A short description of assay [16]: qHTS assay to test for compound auto fluorescence at 460 nm (blue) in HepG2 cells (AID 720687). An outline of the steps:
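Blue-channel autofluorescence (Ex/Em 405/460 nm, triamterene-equivalent) was measured after 1 hr compound exposure at 37 C, 5% CO2. Cells were HepG2, plated overnight at 37 C in MEM plus 10% FBS.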

A short description of assay [17]: qHTS assay to test for compound auto fluorescence at 590 nm (red) in HepG2 cells (AID 720674). An outline of the steps:
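Red autofluorescence (Ex/Em 540/590 nm, Rose Bengal sodium equivalents) was measured in HepG2 cells, 2,000 per well in MEM plus 10% FBS, plated overnight at 37 C. Readings were taken 1 hr after adding 23 nL compound or DMSO, at 37 C and 5% CO2.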

A short description of assay [18]: qHTS assay to test for compound auto fluorescence at 535 nm (green) in HEK293 cells (AID 720680).
Assay [19] deals with Glucocorticoid receptor (Homo sapiens) (UniProt P04150). Nature of the assay: qHTS assay to identify small molecule agonists of the glucocorticoid receptor (GR) signaling pathway (AID 720691; active = well fitted activation curve with a large enough effect in the signal ratio in the repeat runs, not every such curve was filed as active; the % refers to the signal ratio). An outline of the steps: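 Cells: GR-bla HeLa, endogenous GR with stably integrated GRE-beta-lactamase reporter. Treatment 18 h, 37 C, compounds delivered in DMSO. Detection via LiveBLAzer B/G FRET substrate, 2 h RT, fluorescence intensity.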
Sequence of Glucocorticoid receptor (Homo sapiens) (P04150 whole entry, looked up): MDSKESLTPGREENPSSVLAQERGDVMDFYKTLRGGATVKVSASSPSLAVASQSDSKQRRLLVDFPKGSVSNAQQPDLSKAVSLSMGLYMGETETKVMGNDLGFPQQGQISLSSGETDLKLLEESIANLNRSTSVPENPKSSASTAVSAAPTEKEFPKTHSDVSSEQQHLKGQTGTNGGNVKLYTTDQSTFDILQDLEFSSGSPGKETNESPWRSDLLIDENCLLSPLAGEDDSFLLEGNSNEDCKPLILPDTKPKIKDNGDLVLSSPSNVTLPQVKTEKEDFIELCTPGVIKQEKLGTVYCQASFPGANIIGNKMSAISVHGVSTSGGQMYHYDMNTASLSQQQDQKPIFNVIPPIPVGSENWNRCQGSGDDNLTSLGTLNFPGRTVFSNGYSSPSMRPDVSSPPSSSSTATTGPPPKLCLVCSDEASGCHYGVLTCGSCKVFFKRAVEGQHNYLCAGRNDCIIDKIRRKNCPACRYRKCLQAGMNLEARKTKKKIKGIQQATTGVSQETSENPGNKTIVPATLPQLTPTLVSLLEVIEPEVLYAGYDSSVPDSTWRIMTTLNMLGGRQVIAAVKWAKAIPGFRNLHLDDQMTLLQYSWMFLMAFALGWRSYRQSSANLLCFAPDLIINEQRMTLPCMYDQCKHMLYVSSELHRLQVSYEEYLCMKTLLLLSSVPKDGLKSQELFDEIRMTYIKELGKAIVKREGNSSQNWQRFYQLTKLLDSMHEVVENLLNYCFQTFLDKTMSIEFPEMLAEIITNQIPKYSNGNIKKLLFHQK

For assay [20] the target is unchanged. Nature of the assay: qHTS assay to identify small molecule antagonists of the glucocorticoid receptor (GR) signaling pathway (AID 720692; active = well fitted inhibition curve with a large enough effect in the signal ratio in the repeat runs, not every such curve was filed as active; the % refers to the signal ratio). An outline of the steps:
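Quantitative HTS in antagonist format: HeLa cells expressing endogenous GR and a stably integrated GRE-bla reporter, stimulated with 5 nM dexamethasone (final) alongside test compounds for 18 h.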

Values without a mark were called inactive. Records with an inconclusive call do not appear. The source made the active and inactive calls. Unless noted, calls follow the shape of the dose curve; as a rule, active = well fitted curve in the direction sought with a large enough effect in the repeat runs; inconclusive = weak or mixed curves; inactive = no such curve, though single readings can be large; an effect the other way counts as inactive or inconclusive.

`CCC(C(N)=O)N1CCCC1=O` (stereo not drawn): the Potency result in assay [1], in [3], in [4], in [5] and in assay [6] was “inactive” in each case. The result in assay [2], in assay [7], in assay [8], in [9], in [10] and in assay [11] was inactive. Besides, the result in [12], in assay [13], in [14], in assay [15] and in [16] was inactive.

Consider `Cc1cccc2sc3nncn3c12`, for which the Potency result in [1], in assay [3], in [4] and in [5] was “inactive” throughout. In addition, the result in assay [2], in assay [17], in [7], in [8], in [9] and in [18] was inactive. The compound was called inactive in assay [10], in [11], in [12], in assay [13], in assay [15] and in [16].

As for `CC(C)(C)C(=O)C(Cl)Cl`, the Potency entry in assay [1], in [3], in [4] and in [5] was “inactive” throughout. Further, the compound was called inactive in [2], in assay [17], in assay [7], in [8], in [9] and in assay [18]. Further, the call in assay [10], in assay [11], in assay [12], in assay [13], in assay [14] and in [15] was inactive. Besides, the result in [16] was inactive.

For the compound `CCCCCCCCSC(=O)Oc1cc(Cl)nnc1-c1ccccc1`, the Potency entry in [1], in assay [3], in assay [4] and in assay [5] was “inactive” each time. The call in assay [2], in assay [7], in [8], in [9], in [18] and in [10] was inactive. The call in [11], in [12], in assay [13], in assay [14], in assay [15] and in assay [16] was inactive. Besides, the Potency in assay [6] was 30.6 µM (active).

Regarding `Cl/C=C/CCl`, the Potency result in assay [1], in [3], in [4], in assay [5], in assay [6] and in assay [19] was “inactive” throughout. Moreover, the compound was called inactive in [2], in assay [17], in assay [7], in assay [8], in [9] and in assay [18]. The result in [10], in assay [11], in assay [12], in assay [13], in assay [14] and in assay [15] was inactive. The call in [16] was inactive.

In the case of `COc1ccc2c(C(=O)c3ccc(Cl)cc3)c(C)n(CC(=O)O)c2c1`, the Potency entry in [1], in assay [3], in [4], in assay [5] and in [20] was “inactive” each time. Further, the compound was classed as inactive in [2], in assay [17], in assay [7], in [8], in assay [9] and in assay [18]. Moreover, the compound was classed as inactive in assay [10], in assay [11], in assay [12], in assay [13], in [14] and in [15]. In addition, in [16], the call was inactive.

For the compound `O=S1(=O)OCCO1`, the Potency entry in assay [1], in [3], in assay [4], in [5] and in assay [19] was “inactive” each time. Besides, the result in assay [2], in assay [17], in assay [7], in assay [8], in assay [9] and in [18] was inactive. In addition, the result in [10], in [11], in [12], in [13], in assay [14] and in [15] was inactive. The result in [16] was inactive.

As to `CCSC(=O)Cl`, the Potency entry in [1], in [3], in [4], in assay [5], in assay [19] and in assay [20] was “inactive” throughout. In addition, the result in assay [2], in [17], in [7], in [8], in [9] and in assay [18] was inactive. Moreover, the outcome in assay [10], in [11], in [12], in assay [13], in [14] and in [15] was inactive. Moreover, the outcome in assay [16] was inactive.

`CCCCCCC(=O)CCCCCC/C=C/C[C@@H](O)[C@H](O)[C@@](N)(CO)C(=O)O`: the Potency entry in assay [1], in assay [3], in assay [4], in [5], in assay [6] and in assay [19] was “inactive” in each case. For the same compound, the Potency entry in assay [20] was “inactive”. For the same compound, the outcome in assay [2], in [17], in assay [7], in [8], in assay [9] and in assay [18] was inactive. The compound was classed as inactive in assay [10], in [11], in [12], in [13], in assay [14] and in assay [15]. The outcome in [16] was inactive.

As to `O=C1CCCCC1Cl` (stereo not drawn), the Potency entry in [1], in assay [3], in assay [4], in [5], in assay [6] and in assay [19] was “inactive” throughout. Moreover, the call in assay [2], in [17], in assay [8], in assay [9], in [18] and in assay [10] was inactive. For the same compound, the compound was called inactive in [11], in [12], in [13], in assay [14], in assay [15] and in [16].

`ClCC1CO1` (stereo not drawn): the Potency result in assay [1], in assay [3], in assay [4], in [5], in assay [6] and in assay [19] was “inactive” throughout. Also, in [20], the Potency result was “inactive”. Further, the outcome in [2], in assay [17], in assay [7], in [8], in assay [9] and in assay [18] was inactive. The compound was classed as inactive in [10], in [11], in assay [12], in assay [13], in assay [14] and in assay [15]. In addition, in assay [16], the result was inactive.

As for `CC(C)NCC(O)c1ccc([N+](=O)[O-])cc1` (stereo not drawn), the Potency result in assay [1], in assay [3], in [4], in assay [5], in assay [6] and in assay [19] was “inactive” each time. Besides, in assay [20], the Potency entry was “inactive”. The compound was called inactive in [2], in assay [17], in [7], in [8], in [9] and in assay [18]. The result in [10], in [11], in [12], in [13], in assay [14] and in [15] was inactive. Moreover, the call in assay [16] was inactive.

In the case of `C=C(Cl)CCl`, the Potency result in assay [1], in [3], in assay [4], in assay [5], in [6] and in assay [19] was “inactive” each time. In assay [20], the Potency result was “inactive”. Besides, the outcome in assay [2], in [17], in assay [7], in [8], in [9] and in assay [18] was inactive. For the same compound, the compound was classed as inactive in assay [10], in assay [11], in [12], in [13], in assay [14] and in assay [15]. In addition, the outcome in assay [16] was inactive.
